A selection: hits, their analogues and other compounds. The true share with any hit is near 4%.
TWEAK Fn14 block: blocks TWEAK-Fn14 interaction in a reporter cell assay; TWEAK-stimulated Fn14 reporter cells, luciferase luminescence, 8 h; inhibition, % at 10 µM; 360,000 tested, 2% active; AID 1159606; in the data active means inhibition above about 50%
CF NFkB block: blocks PAF-induced NF-kB reporter in cystic fibrosis cells; KKLEB NF-kB-GFP reporter, GFP fluorescence overnight; inhibition, % at 5 µM; 360,000 tested, 0.86% active;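 active means at least 50% inhibition at 5 µM, scaled per plate between neutral and stimulator controls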;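 further: PAF is a Pseudomonas aeruginosa culture filtrate used as stimulus; plate controls were PAF-stimulated DMSO wells for no effect and unstimulated DMSO wells for full effect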
TROY signal inh: TROY signaling inhibition; 360,000 tested, 0.98% active; Q293 LMP1-TROYcd NF-kB luciferase reporter, 4 h; inhibition, % at 10 µM;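 active means compounds whose plate-normalised and pattern-corrected inhibition of the luciferase reporter signal at the single screening dose is 50% or more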
HIF-2a block: HIF-2a inhibition; inhibition, % at 18.8 µM; AID 624352; 360,000 tested, 0.72% active; 786-0 RCC cells HIF-2a reporter, luciferase luminescence, overnight;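 active means inhibition of the luminescence signal of 40% or more relative to plate controls, in a single-dose primary screen at 18.75 µM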
Peg3 promoter: reduces Peg3 promoter-driven luciferase expression in HeLa; HeLa PEG-Prom luciferase reporter, luminescence, overnight; inhibition, % at 20 µM; 360,000 tested, 1.7% active; AID 588405;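 active means inhibition of at least 50% at 20 µM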
KKLEB cytotox: CF airway cell cytotoxicity counter-screen; KKLEB CF airway cells viability, ATPlite luminescence, overnight; stronger effect = lower value; cells stimulated with P. aeruginosa culture filtrate; activity change (cytotoxicity), % at 5 µM; 360,000 tested, 0.36% active; AID 602141;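 active means corrected activity change at or below -50% at 5 µM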
Mdm2-MdmX confirm: confirmation of inhibitors of human Mdm2/MdmX interaction, set 2 | SaOS-2 split-luciferase Mdm2/MdmX complementation, luminescence | 740 tested, 99% active | inhibition, % at 8 µM | shares compounds with HIF-2a block;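 active means mean inhibition of the luminescence signal across two replicates at or above 26 percent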
HIF-2a inh conf: HIF-2a inhibition, single concentration confirmation; shares compounds with HIF-2a block; 786-0 RCC cells, HIF-2a luciferase reporter luminescence, overnight; inhibition, % at 18.8 µM; 1,800 tested, 56% active; AID 651580;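 active means mean inhibition across four replicates of at least 40 percent at the single tested concentration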
HIF-1a cs: HIF-1a inhibition counter-screen for HIF-2a hits; shares compounds with HIF-2a block; MiaPaCa-2 HIF-1a luciferase reporter, desferoxamine, overnight; inhibition, % at 18.8 µM; 1,800 tested, 72% active; AID 651589;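 active means mean inhibition of the reporter signal across four replicates at the single tested dose of 50% or more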
The depositor's hits bear a star; . = no result given.

SMILES	TWEAK Fn14 block	CF NFkB block	TROY signal inh	HIF-2a block	Peg3 promoter	KKLEB cytotox	HIF-2a inh conf	HIF-1a cs	others
CC(Nc1oc(-c2ccco2)nc1C#N)c1ccccc1 (stereo not drawn)	25	10	-12	19	12	-8	.	.
COc1ccc(OC)c2sc(NC(=O)CCS(=O)(=O)c3ccccc3)nc12	20	50	-9	90*	44	-55*	-31	56*
CC(NC(=O)CCc1nnc(-c2ccc(-c3ccccc3)cc2)o1)c1nccs1 (stereo not drawn)	-1	10	-34	40*	-73	-4	51*	37
Cc1[nH]c(=S)c(C#N)c(C)c1CCC#N	28	2	-8	3	9	-2	.	.
Cc1nc2sccn2c(=O)c1S(=O)(=O)Nc1ccc(N2CCN(C)CC2)cc1	5	-3	-7	11	11	19	.	.
CCCn1ncc(CN2CCC(CO)(CC3CCCCO3)CC2)c1C (stereo not drawn)	10	7	-2	40*	-3	-18	5	4
C#CCNC(=O)C1=C[C@H](c2csc3ccccc23)C[C@H](OCc2ccc(CO)cc2)O1	20	10	6	21	30	-7	.	.
CCOc1ccc(C(=O)Nc2nnc(SCC(=O)NCC3CCCO3)s2)cc1 (stereo not drawn)	69*	15	36	55*	21	-36	59*	-1
CCOC(=O)COc1ccc(/C=C/[N+](=O)[O-])c(OCC(=O)OCC)c1	-48	16	48	75*	106*	-15	7	90*
COc1ccc(C(=O)Nc2cc(C(C)=O)c(/C=C/N(C)C)oc2=O)cc1	-13	-12	48	-25	-32	10	.	.
CCOC(=O)C1(C)CCN1C(=O)c1ccc(-c2ccccc2)cc1 (stereo not drawn)	-22	-7	-35	-127	-93	-2	.	.
Clc1ccc(-c2nc(-c3ccncc3)no2)c(Cl)c1	16	-16	-11	-265	-198	-3	.	.
Cc1nc2ccccc2n1-c1nc(-c2ccco2)cc(C(F)(F)F)n1	43	94*	-22	46*	72*	-82*	32	80*
CCn1c2ccccc2c2cc(CN3CCN(Cc4cc(OC)ccc4O)CC3)ccc21	-71	2	12	10	18	2	.	.
O=S(=O)(CCSc1nc2ccccc2o1)c1nc2ccccc2s1	91*	57*	67*	57*	43	-24	70*	90*
Cc1[nH]n(-c2ccccc2)c(=O)c1N=Nc1c(O)cc(S(=O)(=O)N(C)C)c2ccccc12	88*	5	49	-13	62*	-8	.	.	Mdm2-MdmX confirm=89*
C[C@@]12CCC=C[C@H]1[C@H](c1ccc(/C=C/c3ccccc3)cc1F)N(Cc1ccccc1)C2=O	0	22	12	19	11	-9	.	.
CCOc1ccc(/C=C/[N+](=O)[O-])c2ccccc12	-12	7	-19	89*	99*	-23	39	105*
CC(C)(C)NCC(=Cc1ccccc1)C(=O)c1ccccc1	99*	4	21	80*	101*	-13	99*	107*
Cc1ccc(NC(=S)NNc2ncc(C(F)(F)F)cc2Cl)cc1	17	2	-29	69*	26	6	82*	41
CC(C)c1ccc(COC(=O)CN2C(=O)NC3(CCCCC3C)C2=O)cc1 (stereo not drawn)	-2	-13	6	-4	12	-13	.	.
Cc1ccc(C2=[N+]([O-])C3(CCCCC3=O)N(O)C2(C)C)cc1 (stereo not drawn)	1	7	7	44*	3	-11	21	15
O=S(=O)(/C(=C/c1ccc(C(F)(F)F)cc1)c1nc2ccccc2[nH]1)c1ccccc1	63*	84*	15	90*	106*	-64*	99*	107*
N#C/C(=C\c1ccc([N+](=O)[O-])cc1)c1ccccn1	-30	10	-76	-231	-245	-13	.	.
